# According to the supplement of paper PMC11732987, “Enantioselective OTUD7B fragment discovery through chemoproteomics screening and high-throughput optimisation” (Communications Chemistry, 2025):
# Unmarked numbers belong to inactive results.
# What was measured:
# Assay in all cases: log2 ratio of Biotin-Ahx-Ub-VS probe labelling (fragment/DMSO); higher = less target engagement (more negative = stronger competition), active = hit call of the paper (q ≤ 0.05, log2 ratio ≤ -1)
# Conditions in all cases: compound concentration: 200 uM; treatment time: 3 h
# [1] = target: USP9X (UniProt Q93008)
# Chain of USP9X (Q93008 whole entry, the tested form may be a part): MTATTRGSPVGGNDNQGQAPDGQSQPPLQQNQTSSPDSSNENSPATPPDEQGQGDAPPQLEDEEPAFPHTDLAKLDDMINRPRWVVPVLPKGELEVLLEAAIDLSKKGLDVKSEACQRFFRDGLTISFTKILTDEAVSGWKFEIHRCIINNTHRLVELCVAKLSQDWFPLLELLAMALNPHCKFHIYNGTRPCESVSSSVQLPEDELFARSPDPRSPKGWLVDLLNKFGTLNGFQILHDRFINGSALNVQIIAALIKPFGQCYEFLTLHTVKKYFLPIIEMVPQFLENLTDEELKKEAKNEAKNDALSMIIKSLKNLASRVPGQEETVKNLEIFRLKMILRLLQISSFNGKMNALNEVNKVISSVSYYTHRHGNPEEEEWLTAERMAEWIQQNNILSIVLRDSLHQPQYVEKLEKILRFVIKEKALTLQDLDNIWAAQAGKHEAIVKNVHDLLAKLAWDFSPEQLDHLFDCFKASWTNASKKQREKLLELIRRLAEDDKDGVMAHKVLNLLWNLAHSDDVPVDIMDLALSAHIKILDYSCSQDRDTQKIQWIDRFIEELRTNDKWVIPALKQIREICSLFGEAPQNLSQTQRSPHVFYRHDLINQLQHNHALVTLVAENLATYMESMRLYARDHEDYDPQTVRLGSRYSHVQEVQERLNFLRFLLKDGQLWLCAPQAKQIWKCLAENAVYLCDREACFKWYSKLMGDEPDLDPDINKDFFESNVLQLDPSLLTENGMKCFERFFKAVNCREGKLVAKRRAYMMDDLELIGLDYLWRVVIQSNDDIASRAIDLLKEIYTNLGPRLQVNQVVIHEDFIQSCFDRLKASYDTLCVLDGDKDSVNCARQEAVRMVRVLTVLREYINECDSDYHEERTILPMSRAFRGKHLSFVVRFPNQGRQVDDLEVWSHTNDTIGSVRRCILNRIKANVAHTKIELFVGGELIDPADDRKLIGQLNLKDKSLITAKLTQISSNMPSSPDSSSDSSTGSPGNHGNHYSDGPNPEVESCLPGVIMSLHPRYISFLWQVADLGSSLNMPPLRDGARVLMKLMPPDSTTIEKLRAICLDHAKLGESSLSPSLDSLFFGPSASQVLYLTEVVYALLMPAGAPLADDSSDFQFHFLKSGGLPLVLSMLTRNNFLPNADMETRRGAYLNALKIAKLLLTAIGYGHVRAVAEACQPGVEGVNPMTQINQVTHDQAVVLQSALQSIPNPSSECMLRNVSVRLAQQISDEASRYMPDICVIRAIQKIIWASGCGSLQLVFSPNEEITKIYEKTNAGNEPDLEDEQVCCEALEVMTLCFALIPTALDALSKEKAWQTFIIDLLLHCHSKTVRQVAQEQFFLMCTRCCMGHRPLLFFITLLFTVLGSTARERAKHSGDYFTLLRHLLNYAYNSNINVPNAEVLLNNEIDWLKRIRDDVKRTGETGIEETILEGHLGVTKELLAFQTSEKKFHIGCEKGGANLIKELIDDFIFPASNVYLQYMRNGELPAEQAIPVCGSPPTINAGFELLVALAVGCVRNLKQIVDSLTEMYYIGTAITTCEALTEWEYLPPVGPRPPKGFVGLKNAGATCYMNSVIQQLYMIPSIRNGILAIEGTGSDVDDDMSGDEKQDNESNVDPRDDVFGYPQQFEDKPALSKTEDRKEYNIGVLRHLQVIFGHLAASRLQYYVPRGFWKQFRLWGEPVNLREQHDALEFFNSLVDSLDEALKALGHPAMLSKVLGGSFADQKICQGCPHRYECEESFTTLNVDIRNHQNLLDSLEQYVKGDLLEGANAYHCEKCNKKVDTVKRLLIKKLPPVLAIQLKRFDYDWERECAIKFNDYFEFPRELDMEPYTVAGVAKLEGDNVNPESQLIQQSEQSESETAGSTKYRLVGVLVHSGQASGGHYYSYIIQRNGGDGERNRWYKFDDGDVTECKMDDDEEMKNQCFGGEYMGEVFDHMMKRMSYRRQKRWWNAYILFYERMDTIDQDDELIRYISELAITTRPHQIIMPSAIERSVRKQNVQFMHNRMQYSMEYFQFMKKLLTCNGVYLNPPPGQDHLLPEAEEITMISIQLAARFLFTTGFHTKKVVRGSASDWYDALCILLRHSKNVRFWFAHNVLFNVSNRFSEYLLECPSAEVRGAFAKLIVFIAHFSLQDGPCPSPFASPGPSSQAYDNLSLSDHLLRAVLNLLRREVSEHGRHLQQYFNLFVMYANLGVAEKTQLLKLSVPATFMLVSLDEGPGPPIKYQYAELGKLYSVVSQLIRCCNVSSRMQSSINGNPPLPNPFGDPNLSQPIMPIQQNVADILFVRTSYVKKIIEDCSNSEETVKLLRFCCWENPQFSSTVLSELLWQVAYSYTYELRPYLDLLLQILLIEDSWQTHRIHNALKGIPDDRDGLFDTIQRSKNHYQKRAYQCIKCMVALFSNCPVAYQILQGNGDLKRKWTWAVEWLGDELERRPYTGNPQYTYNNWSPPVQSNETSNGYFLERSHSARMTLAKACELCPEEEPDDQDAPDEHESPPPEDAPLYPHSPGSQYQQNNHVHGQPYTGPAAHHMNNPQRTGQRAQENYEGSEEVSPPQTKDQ
# Outline: (§1)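 Using Biotin-Ahx-Ub-VS at 0.5 µM final for 1 h, DUBs were labelled in HEK293T lysate (495 µg per sample) that had first been treated in triplicate with fragment at 200 µM or vehicle for 3 h. NeutrAvidin enrichment, LysC and trypsin digestion and diaPASEF LC-MS/MS followed. Spectronaut label-free quantities were global-median-normalised. Values are average log2 fragment/vehicle ratios by unpaired t-test, using proteins with ≥2 unique peptides.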
# [2] = target: UniProt O00487
# Chain of UniProt O00487 (O00487 whole entry): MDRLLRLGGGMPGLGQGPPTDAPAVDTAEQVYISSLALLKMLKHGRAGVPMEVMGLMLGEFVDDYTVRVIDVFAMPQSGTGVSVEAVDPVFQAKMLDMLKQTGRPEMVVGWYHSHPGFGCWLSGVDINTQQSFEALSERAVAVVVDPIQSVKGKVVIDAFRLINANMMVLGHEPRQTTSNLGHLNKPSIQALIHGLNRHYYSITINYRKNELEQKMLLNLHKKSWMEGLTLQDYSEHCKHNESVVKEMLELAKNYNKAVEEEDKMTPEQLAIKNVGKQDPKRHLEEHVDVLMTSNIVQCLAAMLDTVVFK
# Outline: as §1
# [3] = target: UniProt O00507
# Outline: as §1
# [4] = target: UniProt P51784
# Chain of UniProt P51784 (P51784 whole entry): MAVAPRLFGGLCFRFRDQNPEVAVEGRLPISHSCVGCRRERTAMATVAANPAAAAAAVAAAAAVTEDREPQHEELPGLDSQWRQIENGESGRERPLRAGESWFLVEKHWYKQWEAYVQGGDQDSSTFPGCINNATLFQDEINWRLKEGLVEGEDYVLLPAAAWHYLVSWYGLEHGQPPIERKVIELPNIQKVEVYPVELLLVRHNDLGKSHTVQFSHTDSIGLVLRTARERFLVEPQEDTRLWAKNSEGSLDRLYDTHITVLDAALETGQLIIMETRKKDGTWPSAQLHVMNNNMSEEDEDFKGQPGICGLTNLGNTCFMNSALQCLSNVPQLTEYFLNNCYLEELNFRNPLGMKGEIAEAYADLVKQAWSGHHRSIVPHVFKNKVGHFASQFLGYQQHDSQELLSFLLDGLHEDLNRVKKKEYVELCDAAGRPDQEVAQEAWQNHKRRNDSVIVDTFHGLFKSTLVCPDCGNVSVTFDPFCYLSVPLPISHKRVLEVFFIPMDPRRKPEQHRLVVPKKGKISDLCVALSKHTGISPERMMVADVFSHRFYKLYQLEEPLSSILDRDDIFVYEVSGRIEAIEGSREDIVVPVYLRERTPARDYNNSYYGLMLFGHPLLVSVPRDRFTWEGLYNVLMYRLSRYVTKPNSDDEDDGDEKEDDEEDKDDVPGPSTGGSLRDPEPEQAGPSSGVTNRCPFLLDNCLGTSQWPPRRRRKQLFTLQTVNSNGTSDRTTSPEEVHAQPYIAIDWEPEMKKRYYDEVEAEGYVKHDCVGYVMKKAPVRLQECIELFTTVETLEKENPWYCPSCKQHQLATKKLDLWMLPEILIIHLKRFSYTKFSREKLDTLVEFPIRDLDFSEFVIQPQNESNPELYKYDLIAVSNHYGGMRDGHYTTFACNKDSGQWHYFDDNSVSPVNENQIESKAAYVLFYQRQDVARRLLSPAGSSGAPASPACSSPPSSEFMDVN
# Outline: as §1
# [5] = target: T1, UniProt Q5T2D3
# T1 sequence (whole entry): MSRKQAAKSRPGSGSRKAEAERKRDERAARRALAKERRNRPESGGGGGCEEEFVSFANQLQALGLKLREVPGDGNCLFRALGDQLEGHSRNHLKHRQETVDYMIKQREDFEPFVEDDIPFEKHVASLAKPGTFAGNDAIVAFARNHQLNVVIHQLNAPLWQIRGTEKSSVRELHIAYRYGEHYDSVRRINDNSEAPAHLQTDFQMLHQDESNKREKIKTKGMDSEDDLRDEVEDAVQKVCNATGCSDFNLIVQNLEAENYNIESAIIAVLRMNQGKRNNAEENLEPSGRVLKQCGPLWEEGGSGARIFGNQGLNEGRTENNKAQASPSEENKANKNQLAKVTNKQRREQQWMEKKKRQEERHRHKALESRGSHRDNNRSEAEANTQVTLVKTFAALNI
# Outline: as §1
# [6] = target: T2, UniProt Q8TE49
# T2 sequence (whole entry): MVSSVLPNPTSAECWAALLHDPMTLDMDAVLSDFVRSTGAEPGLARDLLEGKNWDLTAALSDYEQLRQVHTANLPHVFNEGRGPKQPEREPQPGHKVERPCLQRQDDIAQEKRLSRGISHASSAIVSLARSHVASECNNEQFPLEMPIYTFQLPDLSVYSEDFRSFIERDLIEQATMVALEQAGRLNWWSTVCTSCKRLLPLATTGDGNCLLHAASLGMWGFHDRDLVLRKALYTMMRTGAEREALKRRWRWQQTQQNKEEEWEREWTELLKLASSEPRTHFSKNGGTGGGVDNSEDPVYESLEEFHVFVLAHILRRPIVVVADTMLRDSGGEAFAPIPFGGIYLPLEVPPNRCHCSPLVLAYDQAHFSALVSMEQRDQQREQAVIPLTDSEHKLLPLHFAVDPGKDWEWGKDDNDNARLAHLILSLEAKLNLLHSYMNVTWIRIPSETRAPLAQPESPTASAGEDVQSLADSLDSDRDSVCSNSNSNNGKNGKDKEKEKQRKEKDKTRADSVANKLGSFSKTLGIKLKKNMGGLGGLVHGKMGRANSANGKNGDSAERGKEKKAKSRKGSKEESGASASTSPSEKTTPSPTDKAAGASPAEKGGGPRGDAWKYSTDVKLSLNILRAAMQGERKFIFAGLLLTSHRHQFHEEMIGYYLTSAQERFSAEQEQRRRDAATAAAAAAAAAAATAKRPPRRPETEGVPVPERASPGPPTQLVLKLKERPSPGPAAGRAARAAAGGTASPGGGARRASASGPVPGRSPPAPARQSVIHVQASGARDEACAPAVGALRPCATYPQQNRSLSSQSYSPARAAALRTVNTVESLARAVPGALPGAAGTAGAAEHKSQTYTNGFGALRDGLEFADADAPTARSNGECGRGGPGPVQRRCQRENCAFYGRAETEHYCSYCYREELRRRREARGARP
# Outline: as §1
# [7] = target: T3, UniProt Q9P2H5
# T3 sequence (whole entry): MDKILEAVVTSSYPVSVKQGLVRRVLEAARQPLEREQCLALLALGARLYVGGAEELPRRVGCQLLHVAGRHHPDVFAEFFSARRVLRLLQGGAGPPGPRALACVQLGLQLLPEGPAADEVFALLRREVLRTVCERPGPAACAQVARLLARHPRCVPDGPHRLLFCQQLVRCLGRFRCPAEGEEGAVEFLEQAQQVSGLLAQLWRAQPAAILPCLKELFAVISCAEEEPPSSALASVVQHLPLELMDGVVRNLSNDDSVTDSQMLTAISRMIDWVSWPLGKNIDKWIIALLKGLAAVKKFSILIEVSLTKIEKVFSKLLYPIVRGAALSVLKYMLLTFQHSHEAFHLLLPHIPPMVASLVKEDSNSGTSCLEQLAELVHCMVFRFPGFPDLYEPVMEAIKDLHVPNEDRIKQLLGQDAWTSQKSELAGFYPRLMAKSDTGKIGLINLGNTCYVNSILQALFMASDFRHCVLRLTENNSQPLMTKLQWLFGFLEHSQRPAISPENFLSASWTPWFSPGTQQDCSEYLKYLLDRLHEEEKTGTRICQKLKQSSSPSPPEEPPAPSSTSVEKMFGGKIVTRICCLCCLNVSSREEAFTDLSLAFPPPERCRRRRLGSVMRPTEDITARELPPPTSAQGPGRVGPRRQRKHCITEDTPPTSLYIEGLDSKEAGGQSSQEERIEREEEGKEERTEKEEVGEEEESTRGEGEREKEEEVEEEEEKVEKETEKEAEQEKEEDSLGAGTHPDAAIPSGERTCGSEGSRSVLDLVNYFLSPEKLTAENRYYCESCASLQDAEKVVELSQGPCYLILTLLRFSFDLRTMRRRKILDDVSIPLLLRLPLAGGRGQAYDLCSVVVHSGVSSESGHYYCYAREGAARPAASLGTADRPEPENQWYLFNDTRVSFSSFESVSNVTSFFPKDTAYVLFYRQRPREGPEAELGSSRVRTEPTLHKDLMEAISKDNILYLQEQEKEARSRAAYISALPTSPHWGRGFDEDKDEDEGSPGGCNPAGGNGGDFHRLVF
# Outline: as §1
# [8] = target: T4, UniProt Q9UGI0
# T4 sequence (whole entry): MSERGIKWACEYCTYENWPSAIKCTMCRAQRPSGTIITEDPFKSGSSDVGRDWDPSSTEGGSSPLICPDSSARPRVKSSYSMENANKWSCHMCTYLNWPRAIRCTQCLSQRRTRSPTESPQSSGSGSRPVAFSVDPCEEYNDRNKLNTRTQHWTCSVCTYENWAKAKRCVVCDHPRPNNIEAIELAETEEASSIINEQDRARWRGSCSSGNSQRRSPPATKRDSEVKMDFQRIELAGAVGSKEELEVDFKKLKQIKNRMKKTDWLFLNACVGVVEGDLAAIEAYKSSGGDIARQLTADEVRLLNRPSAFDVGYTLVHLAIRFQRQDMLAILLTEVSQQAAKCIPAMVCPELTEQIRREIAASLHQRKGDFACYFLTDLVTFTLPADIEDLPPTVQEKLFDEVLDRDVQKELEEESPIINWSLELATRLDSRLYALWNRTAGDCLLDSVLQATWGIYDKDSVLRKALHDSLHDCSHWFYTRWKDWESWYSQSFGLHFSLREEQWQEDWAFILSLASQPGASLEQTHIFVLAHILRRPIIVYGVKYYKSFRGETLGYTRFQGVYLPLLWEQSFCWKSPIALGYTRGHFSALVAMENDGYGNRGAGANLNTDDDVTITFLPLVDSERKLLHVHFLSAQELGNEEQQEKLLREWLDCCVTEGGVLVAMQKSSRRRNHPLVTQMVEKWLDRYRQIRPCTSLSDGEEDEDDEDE
# Outline: as §1
# [9] = target: T5, YOD1 (UniProt Q5VVQ6)
# T5 sequence (whole entry): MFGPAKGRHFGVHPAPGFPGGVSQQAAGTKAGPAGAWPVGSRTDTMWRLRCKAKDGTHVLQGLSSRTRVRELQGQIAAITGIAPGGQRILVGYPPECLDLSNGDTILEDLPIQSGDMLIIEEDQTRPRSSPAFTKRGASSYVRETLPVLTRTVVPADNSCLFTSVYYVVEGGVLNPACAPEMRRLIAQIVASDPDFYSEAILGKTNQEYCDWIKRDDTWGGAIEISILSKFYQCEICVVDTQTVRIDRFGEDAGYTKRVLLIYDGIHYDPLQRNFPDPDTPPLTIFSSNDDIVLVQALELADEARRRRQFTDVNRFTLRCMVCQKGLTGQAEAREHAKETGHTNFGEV
# Outline: as §1
smiles,measurement,setting,value
Cl.O=C(CCl)N1CCn2ncc(O)c2C1,log2 ratio of Biotin-Ahx-Ub-VS probe labelling,[1],-0.396
same,log2 ratio of Biotin-Ahx-Ub-VS probe labelling,[2],-0.395
same,log2 ratio of Biotin-Ahx-Ub-VS probe labelling,[3],-0.112
same,log2 ratio of Biotin-Ahx-Ub-VS probe labelling,[4],-0.0869
same,log2 ratio of Biotin-Ahx-Ub-VS probe labelling,[5],-0.448
same,log2 ratio of Biotin-Ahx-Ub-VS probe labelling,[6],-2.17 (active)
same,log2 ratio of Biotin-Ahx-Ub-VS probe labelling,[7],-0.541
same,log2 ratio of Biotin-Ahx-Ub-VS probe labelling,[8],-1.92 (active)
same,log2 ratio of Biotin-Ahx-Ub-VS probe labelling,[9],-0.272
